# PubChem BioAssay (EPA / NIEHS)
# Activity calls are given as the source filed them. Rule for the calls, unless noted: active = hit-call score of the fitted dose curve at least 0.9, where 1 is the maximum; inconclusive = response in the unintended direction; inactive = score below 0.9.
# Molecular target: Estrogen receptor (Homo sapiens) (UniProt P03372)
# Assay: OT_ERa_GFPERaERE_0480: Odyssey Thera (OT) 8-hour HeLa Transcription Induction Assay for Estrogen Receptor (AID 2283381; active = hit-call score of the fitted dose curve at least 0.9, where 1 is the maximum; inactive = score below 0.9)
# Method in brief: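 Human cervical HeLa cells were treated for 8 hours, after which ERE-driven GFP induction was measured by fluorescence microscopy; increases over DMSO baseline defined activity.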
# Estrogen receptor (Homo sapiens), sequence (P03372 whole entry, looked up): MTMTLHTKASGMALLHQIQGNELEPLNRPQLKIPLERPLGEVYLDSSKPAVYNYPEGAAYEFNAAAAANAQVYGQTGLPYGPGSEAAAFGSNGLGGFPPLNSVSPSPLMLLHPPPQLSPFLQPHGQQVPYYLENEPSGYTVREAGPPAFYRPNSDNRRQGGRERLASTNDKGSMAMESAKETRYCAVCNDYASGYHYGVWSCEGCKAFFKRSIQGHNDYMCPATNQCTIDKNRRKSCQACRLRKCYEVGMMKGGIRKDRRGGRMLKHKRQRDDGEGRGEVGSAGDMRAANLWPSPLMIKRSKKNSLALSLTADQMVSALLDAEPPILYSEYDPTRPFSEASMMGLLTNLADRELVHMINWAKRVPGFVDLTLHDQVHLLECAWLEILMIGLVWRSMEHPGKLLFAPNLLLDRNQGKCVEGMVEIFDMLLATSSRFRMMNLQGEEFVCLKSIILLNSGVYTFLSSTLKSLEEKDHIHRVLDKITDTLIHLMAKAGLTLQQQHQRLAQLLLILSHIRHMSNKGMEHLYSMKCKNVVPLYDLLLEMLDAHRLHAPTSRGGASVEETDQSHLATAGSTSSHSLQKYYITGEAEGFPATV
row,Structure (SMILES),outcome
1,COc1ccc(O)c(C(C)(C)C)c1,inactive
2,C[C@]12CCC(=O)C=C1CC[C@@H]1[C@@H]2CC[C@]2(C)C(=O)CC[C@@H]12,inactive
3,O=C(N[C@H]1CN2CCC1CC2)c1cc2ccoc2cn1,inactive
4,O=C(NC(=O)c1c(F)cccc1F)Nc1cc(Cl)c(OC(F)(F)C(F)F)c(Cl)c1,inactive
5,COS(=O)(=O)OC,inactive
6,O=S(=O)(O)C(F)(F)C(F)(F)C(F)(F)C(F)(F)F,inactive
7,ClC1=C(Cl)[C@]2(Cl)[C@@H]3[C@@H](Cl)[C@H]4O[C@H]4[C@@H]3C1(Cl)C2(Cl)Cl,inactive

# Molecular target: Estrogen receptor (Homo sapiens) (UniProt P03372)
# Assay: OT_ERa_GFPERaERE_0120: Odyssey Thera (OT) 2-hour HeLa Transcription Induction Assay for Estrogen Receptor (AID 2283382)
# Method in brief: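 Cells (human cervical HeLa) receive compound, incubate 2 hours, then are imaged for fluorescent reporter induction. Images are quantified by high content analysis, and activity is fitted as gain of signal against DMSO.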
row,Structure (SMILES),outcome
1,C=CC(N)=O,inactive
2,O=S(=O)(O)C(F)(F)C(F)(F)C(F)(F)C(F)(F)C(F)(F)C(F)(F)F,inactive
3,CCOCCOC(C)=O,inactive
4,COc1ccc(O)c(C(C)(C)C)c1,inactive
5,Cc1ccccc1O,inactive
6,C1CC2OC2CC1C1CO1 (configuration not stated),inactive
7,ClC1=C(Cl)[C@]2(Cl)[C@@H]3[C@@H]4C[C@@H]([C@H]5O[C@@H]45)[C@@H]3[C@@]1(Cl)C2(Cl)Cl,inactive
8,CO/C=C(/C(=O)OC)c1ccccc1COc1cccc(C(F)(F)F)n1,inactive
9,O=C(NC(=O)c1cc(F)c(F)cc1Cl)Nc1cc(F)ccc1N1CCC(C(=O)O)CC1,inactive
10,Cc1cccc(C)c1N,inactive
11,CCSC(=O)N(CC)C1CCCCC1,inactive
12,CCOP(=S)(OCC)SCSC(C)(C)C,inactive
13,C[C@]12CCC(=O)C=C1CC[C@@H]1[C@@H]2CC[C@]2(C)C(=O)CC[C@@H]12,inactive
14,O=C(N[C@H]1CN2CCC1CC2)c1cc2ccoc2cn1,inactive
15,O=C(NC(=O)c1c(F)cccc1F)Nc1cc(Cl)c(OC(F)(F)C(F)F)c(Cl)c1,inactive
16,Cc1ccccc1[N+](=O)[O-],inactive
17,Sc1ccccc1,inactive
18,N#Cc1ccc(N(CC(N)=O)CC(F)(F)F)cc1C(F)(F)F,inactive
19,Clc1ccc(Cl)cc1,inactive
20,CN(C)CCO,inactive
21,c1cc2ccc3cccc4ccc(c1)c2c34,inactive
22,CN(C)c1nc(=O)n(C2CCCCC2)c(=O)n1C,inactive
23,COS(=O)(=O)OC,inactive
24,CCC(C)c1cc([N+](=O)[O-])cc([N+](=O)[O-])c1O (configuration not stated),inactive
25,O=C(O)C(F)(F)C(F)(F)C(F)(F)C(F)(F)C(F)(F)F,inactive
26,Clc1ccc(C(Cl)(Cl)Cl)cc1,inactive
27,O=S(=O)(O)C(F)(F)C(F)(F)C(F)(F)C(F)(F)F,inactive
28,ClC1=C(Cl)[C@]2(Cl)[C@@H]3[C@@H](Cl)[C@H]4O[C@H]4[C@@H]3C1(Cl)C2(Cl)Cl,inactive
29,OCC(O)CO,inactive
30,Cc1cccc([N+](=O)[O-])c1,inactive
